According to ChEMBL document CHEMBL3988442, “University of Dundee, Small-Polar-MMV Screening Library” (2021):

molecular target: AMP-activated protein kinase, AMPK (Homo sapiens) (UniProt P54646+O43741+P54619+Q9UGJ0+Q9Y478+Q13131+Q9UGI9); test: AMP-dependent Kinase enzyme assay. An in vitro enzyme assay that detects ADP turnover that is directly proportional to AMPK activity. This uses naive AMPK that is activated during the assay with MK-8722; assay type: functional; design: scale not given: direction of the effect not stated beside the values; conditions: 30 µM

Question: With CC1CCCCN1C(=O)Cn1cnc(C#N)n1 (stereo not given) as the molecule, how does the Percent Effect read?
Answer: -5.33%

Question: For Cc1nc(N(C)C)ncc1C(=O)N(Cc1ccncc1)CC1CCCO1 (stereo not given), which Percent Effect is on record?
Answer: -6.01%

Question: With O=C(NCc1nnc2n1CCCC2)c1ccc(C2CCCO2)s1 (stereo not given) as the molecule, how does the Percent Effect read?
Answer: -8.64%

Question: How did the Percent Effect turn out when COc1cc(Cl)ccc1CNC(=O)N(C)C(C)CS(C)(=O)=O (stereo not given) was run?
Answer: -1.65%

Question: How did the Percent Effect turn out when COCCC(=O)N(C)CCC1=CCN(C)CC1 was run?
Answer: -12.9%

Question: Which Percent Effect does the source give for CS(=O)(=O)c1ccccc1N[C@@H]1c2ccccc2C[C@@H]1O here?
Answer: -13.1%

Question: CN1CCN(CCOc2ccc(NC(=O)c3ccoc3)cc2)CC1 was tested. Which Percent Effect did it give?
Answer: -4.02%

Question: For C[C@@H]1CN(Cc2cn(C)nc2-c2ccccc2F)C[C@H](C)O1, which Percent Effect is on record?
Answer: 19.5%

Question: For CC(C)N(Cc1ccccn1)C(=O)CCOc1cccc(F)c1, which Percent Effect is on record?
Answer: -0.803%

Question: For COc1cccc(-c2nc(CNCCc3cccnc3)cs2)c1, which Percent Effect is on record?
Answer: -3.62%

Question: How did the Percent Effect turn out when CC(C)c1nn(C)cc1CNCc1cccnc1N(C)C was run?
Answer: 0.312%

Question: Which Percent Effect does the source give for CC(C)c1cc(C(=O)NCC2CCCN(c3ncccn3)C2)n(C)n1 (stereo not given) here?
Answer: 5.97%

Question: Which Percent Effect does the source give for Clc1ccccc1CCn1ccnc1-c1cn(C2CCNCC2)nn1 here?
Answer: -7.28%

Question: With CC(O)CN1CCN(C(=O)CCOc2ccccc2F)CC1 (stereo not given) as the molecule, how does the Percent Effect read?
Answer: -1.3%

Question: Which Percent Effect does the source give for CCNC(=O)[C@@H]1C[C@@H](N)CN1C(=O)c1[nH]c2ccccc2c1CC here?
Answer: 13.5%

Question: With O=C1OC2(CCN(CC3CCCO3)CC2)CN1CCc1ccccc1 (stereo not given) as the molecule, how does the Percent Effect read?
Answer: -11.7%

Question: For O=C(c1ccncc1)N1CCC(Oc2cccc(C(F)(F)F)c2)CC1, which Percent Effect is on record?
Answer: -1.49%

Question: Which Percent Effect does the source give for CCN(C)S(=O)(=O)N[C@H]1CN(c2ccc(F)cn2)C[C@@H]1C(C)C here?
Answer: -6.05%

Question: For CCC[C@H]1CN(c2cncc(C(=O)N(C)C)n2)C[C@@H]1N(C)C, which Percent Effect is on record?
Answer: 9.69%

Question: Cc1noc(CCCc2nc(C3CCOC3)no2)n1 (stereo not given) was tested. Which Percent Effect did it give?
Answer: 10.8%

Question: With Cc1nc2n(n1)CC(NCc1ccc(Cl)c3cccnc13)CC2 (stereo not given) as the molecule, how does the Percent Effect read?
Answer: 9%

Question: With N#Cc1c(N)nc2c(c1-c1c[nH]nc1C1CCCCC1)CNCC2 as the molecule, how does the Percent Effect read?
Answer: 17.6%

Question: Which Percent Effect does the source give for COc1ccc(S(=O)(=O)C2CCN(C(=O)c3cc(C)cs3)CC2)cc1 here?
Answer: 2.13%

Question: How did the Percent Effect turn out when CC(C)c1cc(NCc2csc(C(C)C)n2)nc(N)n1 was run?
Answer: -7.72%

Question: For Cc1cccc(C(C)C)c1NC(=O)CN(C)C(C)c1nccs1 (stereo not given), which Percent Effect is on record?
Answer: -7.09%

Question: With CN(C)c1ccc(C(=O)Nc2ccn(Cc3ccccn3)n2)cn1 as the molecule, how does the Percent Effect read?
Answer: 18.9%

Question: Cc1nc(CNC(=O)Nc2cc(F)ccc2N2CCN(C)CC2)no1 was tested. Which Percent Effect did it give?
Answer: 13.3%

Question: For N#Cc1cc(S(N)(=O)=O)ccc1N1CCN(c2ccccc2)CC1, which Percent Effect is on record?
Answer: 10.8%

Question: With CCc1nc(C)c(CN2CCOC(Cc3cccc4ccccc34)C2)[nH]1 (stereo not given) as the molecule, how does the Percent Effect read?
Answer: -0.756%

Question: CNC(=O)[C@@H](C)NC(=O)c1cc(-c2ccc(F)cc2)c(C)s1 was tested. Which Percent Effect did it give?
Answer: 2.33%

Question: With O=C1CCC(=O)N1CCn1nnc(-c2ccc(Br)cc2)n1 as the molecule, how does the Percent Effect read?
Answer: -9.11%

Question: CCC(C(=O)N(Cc1ccccn1)C1CCCCC1)n1cccn1 (stereo not given) was tested. Which Percent Effect did it give?
Answer: 1.8%

Question: With CCC(CNS(=O)(=O)c1cccc(C(=O)OC)c1)N1CCCC1 (stereo not given) as the molecule, how does the Percent Effect read?
Answer: -8.76%

Question: CC(C)c1nnc(CN2CCc3ccc(S(N)(=O)=O)cc32)o1 was tested. Which Percent Effect did it give?
Answer: -0.483%

Question: With O=C(c1ccnc(-n2cnnc2)c1)N1CCCC2(CCOC2)C1 (stereo not given) as the molecule, how does the Percent Effect read?
Answer: -4.79%

Question: Which Percent Effect does the source give for O=C(NCc1cccnc1N1CCCCC1)c1ccc2c(c1)OCO2 here?
Answer: -2.38%

Question: CNS(=O)(=O)CC(=O)NCc1cc2c(s1)CCCCC2 was tested. Which Percent Effect did it give?
Answer: -1.26%

Question: Which Percent Effect does the source give for O=C(Cc1ccc2c(c1)CCC2)NC1CCN(Cc2ccccc2)CC1 here?
Answer: -0.352%

Question: COCCn1ccnc1C1CCN(C(=O)CSc2nnc(C)s2)CC1 was tested. Which Percent Effect did it give?
Answer: 7.22%

Question: Which Percent Effect does the source give for CCCC1(CO)CCCN(C(=O)CNC(N)=O)C1 (stereo not given) here?
Answer: 8.45%
